A selection: hits, their analogues and other compounds. The true share with any hit is near 6.9%.
IL1B secr inh – inflammasome signaling inhibition, IL-1 beta readout | THP-1 LPS/ATP IL-1B secretion, AlphaLISA, 16 h; stronger effect = lower value | activity change, % at 57.5 µM | 360,000 compounds, 4.7% hits; in the data active = activity change below about -50%; inconclusive = mostly about -30% to -49%
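THP-1 cells pretreated 1 hr with compounds (up to 57.5 uM final), then stimulated with LPS (250 ng/mL final) plus ATP (1.25 mM final); secreted IL-1B measured by AlphaLISA after 16 hr, decreased signal indicating inhibition.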
Vif-A3G inh – Vif-A3G binding inhibition; Q9HC16; HeLa A3G-eYFP + Vif (tagged APOBEC3G with the HIV-1 protein that degrades it), YFP fluorescence, overnight; Potency, µM (doses to about 46.1 µM), usual class: inhibitors; 410,000 compounds, 0.076% hits; AID 602310; note: nearly all actives have a fitted effect of over 60% in size
Target sequence (Q9HC16 whole entry, looked up): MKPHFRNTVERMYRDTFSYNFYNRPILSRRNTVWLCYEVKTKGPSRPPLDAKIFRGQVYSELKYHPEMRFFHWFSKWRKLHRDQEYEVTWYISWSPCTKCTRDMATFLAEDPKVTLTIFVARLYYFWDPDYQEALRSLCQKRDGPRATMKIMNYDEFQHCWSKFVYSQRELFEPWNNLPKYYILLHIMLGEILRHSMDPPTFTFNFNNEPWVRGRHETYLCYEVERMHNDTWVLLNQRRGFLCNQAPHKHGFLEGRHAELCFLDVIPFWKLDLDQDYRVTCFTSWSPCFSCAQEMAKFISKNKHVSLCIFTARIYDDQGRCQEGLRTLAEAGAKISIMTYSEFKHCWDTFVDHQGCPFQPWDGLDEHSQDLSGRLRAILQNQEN
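HeLa cells stably expressing Vif and C-terminally eYFP-tagged A3G, seeded overnight at 37 deg C, then exposed to compound by pintool overnight at 37 deg C. Rise in yellow fluorescence (Ex 488/Em 500-530, Acumen) marks blocked Vif-driven A3G degradation.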
MCF10A rerep – inducers of DNA re-replication in MCF 10A breast cells; MCF 10A DNA re-replication, Hoechst nuclear intensity, 48 h; Potency, µM (highest dose often 46.1 µM), usual class: activators; 350,000 compounds, 2.9% hits; note: nearly all actives have a fitted effect of over 50% in size
Vif-A3F inh – Vif-A3F binding inhibition; Potency, µM (doses to about 46.1 µM); AID 602313; 390,000 compounds, 0.2% hits; HeLa A3F-eYFP + Vif (tagged APOBEC3F with the HIV-1 protein that degrades it), YFP fluorescence increase; note: nearly all actives have a fitted effect of over 65% in size
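HeLa cells stably expressing Vif plus C-terminally eYFP-tagged A3F were seeded, incubated overnight at 37 deg C, dosed with compound, incubated overnight again at 37 deg C. Yellow fluorescence (Ex 488/Em 500-530) reported blocked Vif-mediated A3F-eYFP degradation.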
Giardia kill – Giardia lamblia killing; Giardia lamblia trophozoite viability; 340,000 compounds, 0.15% hits; activity change, % at 7.66 µM, hits read low; in the data active = activity change below about -80%; inconclusive = between about -30% and that limit;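 note: parasites exposed to compound for two days anaerobically before the ATP read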
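Each well holds 100 Giardia trophozoites and compound. After two days (48 hrs) at 37 deg C in anaerobic conditions, ATP is quantified by luminescence.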
SW480 rereplic – DNA re-replication induction in SW480 cells. SW480 DNA re-replication, Hoechst DNA content imaging, 48 h. Potency, µM (series often up to 46.1 µM), usual class: activators. 340,000 compounds, 1.8% hits; note: nearly all actives have a fitted effect of over 55% in size
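Image-based DNA-content assay: after two days of treatment, nuclei were labelled with the DNA dye Hoechst and imaged, and hits were compounds raising the count of nuclei showing high fluorescence intensity.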
Large screens that a line does not name were inactive; ! = not confirmed by another sample. Unless noted, calls come from the whole dose curve; as a rule, active = well fitted curve in the direction sought with a large enough effect; inconclusive = small, poorly fitted or top-dose-only effect, or another doubt; inactive = no such curve, though single readings can be large; an effect the other way counts as inactive or inconclusive.

COc1ccc(N(C(=O)c2snc(C(N)=O)c2N)C(C(=O)NC2CCCC2)c2ccco2)c(OC)c1 (centres undefined)	IL1B secr inh -70, MCF10A rerep inconclusive, Vif-A3F inh inconclusive
Cc1c(/C=N/NC(=O)c2ccccc2O)c2ccccn2c1C(=O)c1ccc(F)cc1	IL1B secr inh -88, MCF10A rerep 6.5µM, Giardia kill inconclusive
COc1ccc(-n2cc(C(=O)OCc3ccc(F)c(F)c3)c3ccccc3c2=O)cc1	none (no result: IL1B secr inh, MCF10A rerep, Giardia kill, SW480 rereplic)
Cc1ccccc1/C=N/Nc1nc2ccccc2[nH]1	IL1B secr inh -68, MCF10A rerep inconclusive
COC(=O)c1sccc1S(=O)(=O)N(CC(=O)Nc1cc(C)ccc1C)c1ccc(C)c(C)c1	none (no result: IL1B secr inh, MCF10A rerep, Giardia kill, SW480 rereplic)
CN(C)S(=O)(=O)c1ccc(C(=O)Nc2nc(-c3ccccc3)c(C(=O)c3ccccc3)s2)cc1	none
COc1ccc(C2NC(=O)N(C)C3=C2C(=O)N(c2cccc(Cl)c2)C3)cc1 (centres undefined)	none (no result: IL1B secr inh, MCF10A rerep, Giardia kill, SW480 rereplic)
CCOC(=O)N1CCN(S(=O)(=O)c2ccc(C(=O)N(CCCN(C)C)c3nc4ccc(OC)cc4s3)cc2)CC1	IL1B secr inh inconclusive
Cc1ccc(C)c(S(=O)(=O)NCCc2csc(-c3ccc(Cl)cc3)n2)c1	none (no result: IL1B secr inh, MCF10A rerep, Giardia kill, SW480 rereplic)
N#C/C(=C\c1ccc(-c2ccccc2C(=O)O)o1)c1nc2ccccc2[nH]1	IL1B secr inh inconclusive, MCF10A rerep inconclusive, Vif-A3F inh 22µM!, SW480 rereplic inconclusive
O=C(Nc1ccc(F)c(Cl)c1)C1CCN(S(=O)(=O)c2ccc3[nH]c(=O)ccc3c2)CC1	none (no result: IL1B secr inh, MCF10A rerep, Giardia kill, SW480 rereplic)
Cc1ccccc1-c1nn(-c2ccc(F)cc2F)cc1CNCCCN(C)C	IL1B secr inh -61.6, MCF10A rerep inconclusive, SW480 rereplic inconclusive
C(=N\Nc1nc2ccccc2[nH]1)/c1c[nH]c2ccccc12	IL1B secr inh -95, MCF10A rerep inconclusive
COc1cccc(NC(=O)C2CCC(CNS(=O)(=O)c3cccs3)CC2)c1 (centres undefined)	MCF10A rerep inconclusive, SW480 rereplic 21µM
C=CC[C@H]1CC(Cc2ccccc2)=C[C@H](CC=C)N1	IL1B secr inh -75.1, MCF10A rerep inconclusive
CCc1ccc(N2C(=O)CSC23C(=O)N(Cc2cccc(OC)c2)c2ccccc23)cc1 (centres undefined)	none (no result: IL1B secr inh, MCF10A rerep, Giardia kill, SW480 rereplic)
Cc1cc(C)c(NC(=O)CSc2nc(COc3ccccc3)nc3ccccc23)c(C)c1	IL1B secr inh -63.5, MCF10A rerep inconclusive, SW480 rereplic inconclusive
N#C/C(=C\c1c(Oc2ccc(Cl)cc2)nc2ccccn2c1=O)C(=O)NC1CCS(=O)(=O)C1 (centres undefined)	IL1B secr inh -100.2, Vif-A3G inh inconclusive, MCF10A rerep 5.17µM, SW480 rereplic inconclusive
O=C1/C(=C/c2cccs2)SC(=S)N1CCC(=O)N1CCCCC1CCO (centres undefined)	IL1B secr inh -56
Cc1ccccc1CCNC(=O)c1ccc(NC(=O)N2CC(C)Sc3ccccc32)cc1 (centres undefined)	none (no result: IL1B secr inh, MCF10A rerep, Giardia kill, SW480 rereplic)
C(=N\Nc1nc2ccccc2[nH]1)/c1cccc2cccnc12	Vif-A3F inh inconclusive
Cc1ccc(/C=c2\sc3n(c2=O)CN(c2cccc(Br)c2)CN=3)o1	IL1B secr inh -51
COc1ccccc1-c1nc(C#N)c(N2CCc3ccccc3C2)o1	MCF10A rerep 16µM
O=C(NCC1CCCN1S(=O)(=O)c1cccs1)c1cccc(Cl)c1 (centres undefined)	SW480 rereplic 2.9µM
CCC(=O)N/N=C/c1ccc(-c2ccc([N+](=O)[O-])cc2)o1	IL1B secr inh -80.7
COc1ccc2cc(C(=O)NCc3ccc4c(c3)CCN4C(=O)c3ccc(C)cc3)[nH]c2c1	none (no result: IL1B secr inh, MCF10A rerep, Giardia kill, SW480 rereplic)
Cc1ccc(CNC(=O)c2nnn(Cc3ccc(F)cc3)c2N)cc1	none (no result: IL1B secr inh, MCF10A rerep, Giardia kill, SW480 rereplic)
COc1ccc(-c2nnc(SCC(=O)Oc3cc(C)ccc3C)o2)cc1	none (no result: IL1B secr inh, MCF10A rerep, Giardia kill, SW480 rereplic)
CC(C(=O)NC1C=CS(=O)(=O)C1)N1C(=O)/C(=C/c2ccc(Cl)cc2)SC1=S (centres undefined)	IL1B secr inh -58.9, MCF10A rerep inconclusive, Giardia kill inconclusive
Cc1cc(C)c(OCC(=O)N(Cc2ccco2)Cc2ccco2)c(C)c1	none (no result: IL1B secr inh, MCF10A rerep, Giardia kill, SW480 rereplic)
CCCCC(C(=O)NC1CCCC1)N(C(=O)c1snc(C(N)=O)c1N)c1ccc(F)cc1 (centres undefined)	none
CCOc1ccc(CCNC(=O)Cn2nc(CC)n3c(cc4c(OC)cccc43)c2=O)cc1OCC	none (no result: IL1B secr inh, MCF10A rerep, Giardia kill, SW480 rereplic)
Cc1cccc(N(CC(O)Cn2c3ccccc3c3ccccc32)S(=O)(=O)c2ccc(F)cc2)c1 (centres undefined)	Vif-A3F inh inconclusive (no result: IL1B secr inh, MCF10A rerep, Giardia kill, SW480 rereplic)
COCC1CCN(C(=O)c2cc(COc3ccc(C)c(C)c3)on2)C1 (centres undefined)	none
COc1ccc(N(CC(=O)N/N=C/c2ccc(-c3ccc([N+](=O)[O-])cc3)o2)S(=O)(=O)c2ccc(C)cc2)cc1	MCF10A rerep inconclusive, Vif-A3F inh inconclusive, SW480 rereplic 9.2µM
CC(C)(C)[C@]1(O)CCN2CC3c4ccccc4CCc4cccc(c43)[C@@H]2C1 (some centres undefined)	none (no result: IL1B secr inh, Vif-A3G inh, Vif-A3F inh, Giardia kill)
Cc1ccc(-c2csc(=Nc3ccc(F)cc3)n2Cc2ccc3c(c2)OCO3)cc1C	none (no result: IL1B secr inh, MCF10A rerep, Giardia kill, SW480 rereplic)
CCCCC1=NN(C(=O)c2cocc2C)C(O)(C(F)(F)F)C1 (centres undefined)	MCF10A rerep inconclusive, SW480 rereplic 7.3µM
O=C(/C=C/c1ccco1)Nc1ccc(Cl)c(-c2nc3cc(Cl)ccc3o2)c1	none (no result: IL1B secr inh, MCF10A rerep, Giardia kill, SW480 rereplic)
CCOC(=O)c1ccc(NC(=S)N(CCCN2CCCCCC2)Cc2ccco2)cc1	IL1B secr inh -65.9
CC(C)c1ccc(NC(=O)C2CC3CCC2C3)cc1 (centres undefined)	IL1B secr inh -56, MCF10A rerep inconclusive, Giardia kill inconclusive, SW480 rereplic inconclusive
Cc1cc(Oc2nc3ccccn3c(=O)c2/C=C(\C#N)C(=O)NC2CCS(=O)(=O)C2)ccc1Cl (centres undefined)	SW480 rereplic inconclusive
CCC1=C(OC(=O)N(CC)CC)N2C(=O)OC(=NCCc3c[nH]c4ccccc34)[C@]2(Cc2ccccc2)[C@H]2C1=CC[C@H]1C(=O)N(c3ccccc3)C(=O)[C@H]12	none
N#C/C(=C\c1ccc(-c2ccc(F)cc2F)o1)c1nc2ccccc2[nH]1	Vif-A3G inh 11µM, Vif-A3F inh 11µM (no result: IL1B secr inh, MCF10A rerep, Giardia kill, SW480 rereplic)
Cc1cccn2c(=O)c(/C=C(\C#N)C(=O)NCc3ccco3)c(N3CCCC(C)C3)nc12 (centres undefined)	IL1B secr inh -53.5
CC(C)(C)c1ccc(C(=O)Nc2nc3nc(-c4ccccc4)cc(=O)n3[nH]2)cc1	none (no result: IL1B secr inh, MCF10A rerep, Giardia kill, SW480 rereplic)
N#Cc1nc(/C=C/c2ccccc2)oc1NCCCN1CCOCC1	MCF10A rerep 23µM, SW480 rereplic inconclusive
COc1cc2nc(N(CCCN(C)C)C(=O)c3ccc(S(=O)(=O)N4CCc5ccccc54)cc3)sc2cc1OC	IL1B secr inh -101, SW480 rereplic inconclusive
CCc1nn(C(C)C(=O)N2CCN(c3cccc(C(F)(F)F)c3)CC2)c(=O)c2cc3occc3n12 (centres undefined)	none (no result: IL1B secr inh, MCF10A rerep, Giardia kill, SW480 rereplic)
